Holding throughout (settings): concentration: 1 μM, replicates: in singlicate; n = 1
Assay [1] concerns STK36.
Assay [2] deals with STK39.
The subject of assay [3] is SYK.
Assay [4] has as its system SgK110.
Assay [5] deals with T1, TAK1.
T1 construct: gene MAP3K7

Assay [6] deals with TAOK1.
The test system of assay [7] is TAOK2.
The test system of assay [8] is TAOK3.
Assay [9] relates to TBK1.
For assay [10], the system named is TEC.
The test system of assay [11] is TESK1.
Assay [12] relates to TGFBR1.
For assay [13], the system named is TGFBR2.
Assay [14] concerns TIE1.
Assay [15] has as its system T2, TIE2.
T2 construct: gene TEK

In assay [16] the test system is TLK1.
Assay [17] relates to TLK2.
Assay [18] has as its system TNIK.
Assay [19] has as its system TNK1.
Assay [20] relates to TNK2.

Structures are written as SMILES.
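Note: KINOMEscan kinase panel screen.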

On to `O=C(NC1CCN(c2ccnc(Nc3ccc(F)cc3)n2)C1)c1cc2ccccc2s1` (stereo not shown) [GSK1379716], for which the “%Inh” value in [1] was found to be 0%; in assay [2], 4%; in assay [3] it was 42%; in assay [4], 0%; in [5], 0%; in assay [6], 0%. The “%Inh” value in assay [7] was found to be 0%; in [8], 0%; in assay [9] it was 20%; in assay [10], 16%; in assay [11], 31%; in [12] it was 39%. For the same compound, the “%Inh” value in assay [13] is 0%; in [14] it was 24%; in assay [15] it was 0%; in assay [16], 7%; in assay [17], 0%; in assay [18] it was 1%. Further, the results for the “%Inh” value in assay [19] and in assay [20] were 0% and 21%, respectively.

Take `O=C(Nc1ccccc1F)NC1CCN(c2ccnc(Nc3ccc(F)cc3)n2)CC1` [GSK1379800]: the “%Inh” value in [1], in assay [2], in [3], in assay [4], in [5] and in assay [6] was 0% in each case. Further, the “%Inh” value in assay [7] is 0%; in assay [8], 0%; in assay [9], 8%; in assay [10] it was 0%; in assay [11], 17%; in assay [12], 36%. Moreover, the “%Inh” value in assay [13] is given as 0%; in assay [14], 6%; in [15] it was 7%; in assay [16] it was 0%; in [17], 0%; in assay [18], 0%. Also, the “%Inh” value amounted to 0% in assay [19] and 15% in assay [20].

As to `Cl.Cl.NCC(C(=O)Nc1cc(Br)c(-c2ccnc3[nH]ccc23)s1)c1ccccc1` (stereo not shown) [GSK1269851], the “%Inh” value in assay [1] came out at 0%; in assay [2], 44%; in assay [3], 7%; in [4] it was 0%; in assay [5] it was 0%; in assay [6], 0%. Further, the “%Inh” value in assay [7] is listed as 0%; in [8], 0%; in assay [9] it was 7%; in assay [10] it was 11%; in [11], 0%; in [12] it was 0%. Besides, the “%Inh” value in [13] is given as 0%; in assay [14] it was 51%; in [15] it was 6%; in assay [16] it was 0%; in assay [17], 0%; in assay [18], 11%. The “%Inh” value in [19] worked out at 6%; in assay [20], 12%.

As to `COc1ccc(Nc2nccc(NCCNC(=O)c3cc4ccccc4s3)n2)cc1` [GSK1379896], the “%Inh” value in assay [1] is 0%; in assay [2] it was 3%; in [3] it was 2%; in assay [4] it was 24%; in assay [5], 0%; in assay [6], 0%. Besides, the “%Inh” value in assay [7] turned out to be 0%; in assay [8], 0%; in [9], 2%; in assay [10] it was 0%; in assay [11], 0%; in [12], 0%. The “%Inh” value in [13], in assay [14], in assay [15], in assay [16], in [17] and in [18] was 0% throughout. Moreover, the results for the “%Inh” value in assay [19] and in assay [20] were 0% and 4%, respectively.

Turning to `c1ccc(-c2n[nH]cc2Nc2ccnc3ccccc23)nc1` [GW694077], the “%Inh” value in assay [1] is recorded as 0%; in assay [2], 8%; in [3], 16%; in assay [4], 0%; in assay [5], 91.6%; in assay [6], 66%. Besides, the “%Inh” value in assay [7] turned out to be 21%; in [8], 10%; in assay [9], 0%; in assay [10], 0%; in [11], 11%; in assay [12], 5%. Also, the “%Inh” value in [13] was 56%; in [14], 0%; in assay [15] it was 0%; in assay [16], 0%; in [17], 0%; in assay [18] it was 42%. The “%Inh” value was found to be 0% in assay [19] and 1% in assay [20].

Regarding `COc1cc(Nc2nccc(N3CCC(NC(=O)c4cc5ccccc5s4)C3)n2)cc(OC)c1OC` (stereo not shown) [GSK1379760], the “%Inh” value in [1] is on record as 32%; in assay [2], 0%; in assay [3] it was 52%; in assay [4], 0%; in [5], 12%; in [6], 0%. For the same compound, the “%Inh” value in assay [7] came to 0%; in assay [8] it was 0%; in assay [9], 3%; in [10], 10%; in [11] it was 9%; in assay [12], 0%. The “%Inh” value in assay [13] came to 0%; in [14] it was 35%; in [15], 0%; in assay [16] it was 8%; in assay [17] it was 18%; in assay [18], 0%. Also, the entries for the “%Inh” value in assay [19] and in assay [20] were 0% and 15%, respectively.

Turning to `Nc1n[nH]c2cnc(-c3ccccc3)cc12` [SB-642124], the “%Inh” value in [1] stood at 0%; in assay [2], 0%; in assay [3] it was 0%; in [4], 50%; in assay [5] it was 0%; in assay [6] it was 51%. The “%Inh” value in [7] is on record as 9%; in assay [8] it was 7%; in assay [9], 1%; in [10] it was 68%; in [11], 22%; in assay [12] it was 27%. Also, the “%Inh” value in assay [13] stood at 58%; in [14] it was 100%; in [15], 0%; in assay [16], 25%; in assay [17], 0%; in assay [18], 39%. For the same compound, the results for the “%Inh” value in assay [19] and in assay [20] were 0% and 38%, respectively.

Take `COc1cccc(C(=O)Nc2cccc(Oc3ccc4nc(NC(=O)C5CC5)cn4n3)c2)c1`: the “%Inh” value in assay [1] came to 0%; in assay [2], 0%; in assay [3], 12%; in assay [4], 0%; in assay [5], 0%; in [6] it was 34%. Moreover, the “%Inh” value stood at 58% in assay [7]; 0% in assay [8]; 48% in assay [9]; 9% in assay [10]; 0% in [11]; 0% in [12]. The “%Inh” value in assay [13] was 40%; in assay [14], 84%; in assay [15], 67%; in assay [16] it was 4%; in [17], 0%; in [18] it was 54%. Also, the “%Inh” value is on record as 48% in assay [19] and 5% in assay [20].
